From PubChem BioAssay (Tox21)
Values without a mark were called inactive. Records with an inconclusive call do not appear. A call without a number means that no potency is given here. Calls of active or inactive are those of the source. Unless noted, calls follow the shape of the dose curve; as a rule, active = well fitted curve in the direction sought with a large enough effect in the repeat runs; inconclusive = weak or mixed curves; inactive = no such curve, though single readings can be large; an effect the other way counts as inactive or inconclusive.

How the values were obtained:
[1] = A CellTox Green Cytotoxicity Assay to monitor cytotoxicity in HepG2 cells - 8 hour (AID 1224890); also: nearly all actives have a fitted effect of over 45% in size; also: potency is read from the fitted curve at half-maximal effect
Outline: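 Fluorescent DNA-binding dye, 600 HepG2 cells/well, 5 h preincubation then compound in DMSO; same plates read at 0–40 h, 37 C.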

[2] = qHTS assay to identify small molecule antagonists of the estrogen receptor alpha (ER-alpha) signaling pathway using the BG1 cell line in the presence of 0.1 nM 17-beta-estradiol - cell viability counter screen (AID 1259241); also: nearly all actives have a fitted effect of over 40% in size
Outline: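 Viability in VM7Luc4E2 cells after 22 hr compound exposure under 0.1 nM 17beta-estradiol stimulation, by CellTiter-Fluor.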

[3] = qHTS assay to identify small molecule antagonists of the androgen receptor (AR) signaling pathway using the MDA cell line in the presence of 0.5 nM R1881 - cell viability counter screen (AID 1259242); also: nearly all actives have a fitted effect of over 45% in size
Outline: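 Human breast carcinoma MDA-kb2 cells, cultured without CO2, receive compounds alongside 0.5 nM (final) R1881 agonist. After 16 hr at 37C, viability is taken as live-cell protease signal.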

[4] = biological target: Estrogen receptor (Homo sapiens) (UniProt P03372); test: qHTS assay to identify small molecule antagonists of the estrogen receptor alpha (ER-alpha) signaling pathway using the BG1 cell line in the presence of 0.1 nM 17-beta-estradiol (AID 1259244); also: nearly all actives have a fitted effect of over 50% in size
Chain of Estrogen receptor (Homo sapiens) (P03372 whole entry, looked up): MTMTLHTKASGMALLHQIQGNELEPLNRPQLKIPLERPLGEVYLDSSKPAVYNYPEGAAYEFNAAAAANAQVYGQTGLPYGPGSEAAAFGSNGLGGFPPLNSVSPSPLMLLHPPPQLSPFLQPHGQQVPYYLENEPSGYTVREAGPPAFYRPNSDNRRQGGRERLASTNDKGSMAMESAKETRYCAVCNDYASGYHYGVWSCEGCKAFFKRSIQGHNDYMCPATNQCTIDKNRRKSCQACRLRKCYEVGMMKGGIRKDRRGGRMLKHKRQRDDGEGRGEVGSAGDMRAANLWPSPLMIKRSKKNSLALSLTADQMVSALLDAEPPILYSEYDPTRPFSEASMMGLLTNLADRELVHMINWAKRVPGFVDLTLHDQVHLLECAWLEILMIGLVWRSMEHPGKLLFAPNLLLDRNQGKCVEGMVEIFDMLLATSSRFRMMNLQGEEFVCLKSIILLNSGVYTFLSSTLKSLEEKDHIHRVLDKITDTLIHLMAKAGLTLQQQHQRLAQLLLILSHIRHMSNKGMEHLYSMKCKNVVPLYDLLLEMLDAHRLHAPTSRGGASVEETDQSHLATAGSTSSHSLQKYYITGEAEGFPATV
Outline: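 Seeding of stripped-serum-adapted VM7Luc4E2 cells, 24 h attachment, compound transfer, then 0.1 nM final 17beta-estradiol; after 22 h incubation, ONE-Glo reagent and luminescence reading.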

[5] = qHTS assay to identify small molecule phospholipidosis (PLD) inducers (AID 1259344; active = well fitted curve in the direction sought with a large enough effect; an effect the other way counts as inactive or inconclusive)
Outline: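 Accumulated phospholipid, stained red by LipidTOX during 24 h compound treatment of HepG2 cells at 37 C, is quantified from images as pit number and intensity, normalised per cell using Hoechst-stained nuclei.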

[6] = qHTS assay to identify small molecule HDAC inhibitors (AID 1259364); also: potency is read from the fitted curve at half-maximal effect;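 also: wild-type HCT-116 cells with endogenous class I/II HDAC activity; nearly all actives have a fitted effect of over 45% in size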
Outline: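 After a 2 hr compound incubation (37C, 5% CO2), HCT-116 cells seeded at 1,500/well the day before received HDAC-Glo reagent; signal read as luminescence after 30 min at room temperature.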

[7] = qHTS assay to identify small molecule HDAC inhibitors - cell viability counter screen (AID 1259365); also: series mostly up to about 92 µM; nearly all actives have a fitted effect of over 50% in size
Outline: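 Cytotoxicity was gauged in wild-type HCT-116 cells after a brief 2hr treatment with DMSO-dissolved compounds at 37C and 5% CO2, using CellTiter-Glo luminescence developed for 30min at room temperature.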

[8] = qHTS assay to identify small molecule agonists of the sonic hedgehog signaling (Shh) pathway - cell viability counter screen (AID 1259366); also: nearly all actives have a fitted effect of over 50% in size
Outline: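 Stable Gli1-Luc NIH/3T3 clone, 2,000 cells/well. Compound exposure 24hr at 37C. Read-out: CellTiter-Fluor fluorescence.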

[9] = qHTS assay to identify small molecule antagonists of the sonic hedgehog signaling (Shh) pathway - cell viability counter screen (AID 1259367); also: nearly all actives have a fitted effect of over 55% in size
Outline: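 CellTiter-Fluor signal in conditioned medium-stimulated 3T3 Gli1-Luc cells, 23 hr compound exposure, 37C.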

[10] = qHTS assay to identify small molecule antagonists of the sonic hedgehog signaling (Shh) pathway (AID 1259369; calls by dose curve; also: nearly all actives have a fitted effect of over 45% in size)
Outline: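 Gli1 transcriptional reporter (firefly Luc) in NIH/3T3 background, conditioned-medium activated. 24hr exposure, luminescence endpoint.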

[11] = biological target: Estrogen receptor beta (Homo sapiens) (UniProt Q92731); test: qHTS assay to identify small molecule agonists of the estrogen receptor beta (ER-beta) signaling pathway (AID 1259377; active = well fitted activation curve with a large enough effect in the signal ratio in the repeat runs, not every such curve was filed as active; the % refers to the signal ratio)
Chain of Estrogen receptor beta (Homo sapiens) (Q92731 whole entry, looked up): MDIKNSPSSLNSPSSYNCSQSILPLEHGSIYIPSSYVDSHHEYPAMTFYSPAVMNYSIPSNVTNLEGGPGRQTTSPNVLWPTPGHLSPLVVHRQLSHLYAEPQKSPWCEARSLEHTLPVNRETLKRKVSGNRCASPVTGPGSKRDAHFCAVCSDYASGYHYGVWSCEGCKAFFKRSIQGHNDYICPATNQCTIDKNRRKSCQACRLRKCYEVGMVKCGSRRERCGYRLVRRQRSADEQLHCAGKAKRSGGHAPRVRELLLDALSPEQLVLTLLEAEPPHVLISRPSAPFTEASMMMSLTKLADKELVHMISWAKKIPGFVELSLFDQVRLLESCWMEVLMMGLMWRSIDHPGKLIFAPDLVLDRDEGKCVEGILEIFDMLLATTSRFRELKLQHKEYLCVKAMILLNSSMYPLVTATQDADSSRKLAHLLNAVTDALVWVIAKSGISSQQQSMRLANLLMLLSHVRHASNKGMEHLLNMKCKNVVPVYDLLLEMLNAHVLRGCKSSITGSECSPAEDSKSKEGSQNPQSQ
Outline: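 Measured by fluorescence intensity from a B/G FRET beta-lactamase substrate (2 h, room temperature) in ER-beta-UAS-bla HEK293T cells treated with DMSO-dissolved compounds for 16 hr at 37C and 5% CO2.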

[12] = qHTS assay to identify small molecule agonists of the androgen receptor (AR) signaling pathway in the presence of an antagonist - cell viability counter screen (AID 1259379);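 also: MDA-kb2 human breast cancer cells carrying an MMTV luciferase reporter; series mostly up to about 92 µM; nearly all actives have a fitted effect of over 25% in size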
Outline: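 Counter screen for cell viability run in parallel with the AR agonist-mode luciferase assay. MDA-kb2 cells were co-treated with nilutamide (3.0uM final) and compounds, then incubated 16 hr at 37C, and CellTiter-Fluor fluorescence was measured.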

[13] = qHTS assay to identify small molecule agonists of the estrogen receptor beta (ER-beta) signaling pathway - cell viability counter screen (AID 1259380); also: nearly all actives have a fitted effect of over 30% in size
Outline: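 In this qHTS counter screen, HEK293T cells carrying an ER-beta/UAS beta-lactamase reporter, grown in 2% charcoal-stripped FBS, received compound for 16 hr; ATP-based CellTiter-Glo luminescence was then read after 30 min at room temperature.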

[14] = qHTS assay to identify small molecule antagonists of the estrogen receptor beta (ER-beta) signaling pathway - cell viability counter screen (AID 1259382);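 also: HEK293T cells carrying ER-beta-UAS-bla reporter stimulated with estradiol; series mostly up to about 92 µM; nearly all actives have a fitted effect of over 55% in size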
Outline: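 HEK293T ER-beta-UAS-bla, 2% charcoal-stripped FBS; compounds + 1nM E2 16 hr 37C; CellTiter-Glo luminescence, 30 min RT.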

[15] = biological target: Estrogen receptor (Homo sapiens) (UniProt P03372); test: qHTS assay to identify small molecule agonists of the estrogen receptor alpha (ER-alpha) signaling pathway in the presence of an antagonist (AID 1259383; calls by dose curve; also: top concentration of the series differs between compounds; nearly all actives have a fitted effect of over 15% in size)
Outline: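 ER-alpha agonism measured under antagonist challenge: 10.0nM ICI-182,780 (final) plus compound, 15 concentrations, 22hr, VM7Luc4E2 ERE-luciferase cells. Read by luminescence.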

[16] = qHTS assay to identify small molecule agonists or antagonists of the thyroid stimulating hormone receptor (TSHR) signaling pathway - wild type cell line counter screen (AID 1259384; calls by dose curve)
Outline: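 Counter screen in untransfected Hek293: compounds (15-point titration, triplicate) plus phosphodiesterase inhibitor Ro20-1724 added after 18 h plating; 30 min RT. Intracellular cAMP via competitive d2/cryptate immunoassay, 1 h incubation.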

[17] = qHTS assay to identify small molecule agonists of the sonic hedgehog signaling (Shh) pathway (AID 1259368; calls by dose curve;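 also: NIH/3T3-derived 3T3Gli1-Luc cells carrying a stable Gli1-driven firefly luciferase reporter; series mostly up to about 92 µM; nearly all actives have a fitted effect of over 15% in size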)
Outline: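 Stable NIH/3T3 Gli1-Luc reporter clone; 24 hr cpd exposure after a 4 hr settling period; luminescence endpoint.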

[18] = biological target: Estrogen receptor beta (Homo sapiens) (UniProt Q92731); test: qHTS assay to identify small molecule antagonists of the estrogen receptor beta (ER-beta) signaling pathway (AID 1259378; active = well fitted inhibition curve with a large enough effect in the signal ratio in the repeat runs, not every such curve was filed as active; the % refers to the signal ratio)
Outline: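 Antagonist mode: compounds added to beta-lactamase reporter HEK293T ER-beta-UAS cells stimulated with E2 (1nM final), 16 hr at 37C. LiveBLAzer B/G FRET substrate, 2 hours room temperature, fluorescence read-out.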

SMILES | Potency [1] | outcome [2] | outcome [3] | outcome [4] | Potency [5] | Potency [6] | outcome [7] | Potency [8] | outcome [9] | Potency [10] | outcome [11] | Potency [12] | Potency [13] | Potency [14] | Potency [15] | outcome [16] | Potency [17] | Potency [18] | PLD induction [5]
[O-][N+](=Nc1ccccc1)c1ccccc1 | inactive | inactive | inactive | inactive | inactive | 9.69 µM (active) | inactive | inactive | inactive | inactive | inactive | inactive | inactive | inactive | inactive | inactive | – | – | –
O=C(O)c1ccccc1-c1ccc(C(F)(F)F)cc1 | inactive | inactive | inactive | inactive | inactive | inactive | inactive | inactive | inactive | inactive | – | inactive | inactive | inactive | inactive | inactive | inactive | – | –
Nc1cc(N)cc(C(=O)O)c1 | inactive | inactive | inactive | inactive | – | inactive | inactive | inactive | inactive | inactive | inactive | inactive | inactive | inactive | inactive | inactive | inactive | inactive | –
Nc1[nH]c(=O)ncc1F | inactive | inactive | inactive | inactive | inactive | inactive | inactive | inactive | inactive | inactive | inactive | inactive | – | inactive | inactive | – | inactive | inactive | –
Nc1nc2c(ncn2CCC(CO)CO)c(=O)[nH]1 | inactive | inactive | inactive | inactive | inactive | inactive | inactive | inactive | inactive | – | inactive | inactive | inactive | inactive | inactive | inactive | inactive | – | –
COC(=O)[C@H]1[C@H]2C[C@@H]3c4[nH]c5cc(OC)ccc5c4CCN3C[C@H]2C[C@@H](OC(=O)COc2ccc(OC)cc2)[C@@H]1OC | inactive | inactive | inactive | inactive | inactive | inactive | inactive | inactive | inactive | – | inactive | inactive | – | – | inactive | inactive | inactive | – | –
COc1cc(O)cc(O)c1 | inactive | inactive | inactive | inactive | inactive | inactive | inactive | inactive | inactive | inactive | – | inactive | inactive | inactive | inactive | inactive | inactive | – | –
CC(C)[C@H](N)C(=O)OCCOCn1cnc2c(=O)[nH]c(N)nc21 | inactive | inactive | inactive | inactive | inactive | inactive | inactive | inactive | inactive | inactive | inactive | inactive | inactive | inactive | inactive | inactive | inactive | – | –
CC(C)[N+](C)(C)CC(O)COc1cccc2ccccc12 (stereo unspecified) | inactive | inactive | inactive | inactive | inactive | inactive | inactive | inactive | inactive | – | inactive | inactive | inactive | inactive | inactive | inactive | inactive | inactive | –
NS(=O)(=O)c1cc2c(cc1Cl)NC(CSCc1ccccc1)=NS2(=O)=O | inactive | inactive | inactive | inactive | inactive | inactive | inactive | inactive | inactive | inactive | – | inactive | inactive | inactive | inactive | inactive | inactive | – | –
Nc1ccn(C2CO[C@H](CO)O2)c(=O)n1 (stereo partly specified) | 19 µM (active) | inactive | inactive | inactive | – | inactive | inactive | inactive | inactive | – | inactive | inactive | inactive | inactive | inactive | inactive | inactive | inactive | 4.48% [at 7.66 µM]
CC12CCC(CC1=O)C2(C)C (stereo unspecified) | inactive | inactive | inactive | inactive | – | inactive | inactive | inactive | inactive | inactive | inactive | inactive | inactive | inactive | inactive | inactive | inactive | inactive | –
CN(C)CCOC(c1ccc(Cl)cc1)c1ccccn1 (stereo unspecified) | inactive | inactive | inactive | inactive | inactive | inactive | – | inactive | inactive | – | – | inactive | inactive | inactive | inactive | inactive | inactive | – | –
Nc1nc(F)nc2c1ncn2[C@@H]1O[C@H](CO)[C@@H](O)[C@@H]1O | inactive | inactive | inactive | inactive | inactive | inactive | inactive | inactive | inactive | inactive | inactive | inactive | inactive | inactive | inactive | inactive | inactive | inactive | –
OCc1ccccn1 | inactive | inactive | inactive | inactive | inactive | inactive | inactive | inactive | inactive | – | inactive | inactive | inactive | inactive | inactive | inactive | inactive | – | –
CCC(C)(C)C1CCC(OC)CC1 (stereo unspecified) | inactive | inactive | inactive | inactive | – | inactive | inactive | inactive | inactive | inactive | inactive | inactive | inactive | inactive | inactive | inactive | inactive | inactive | –
Nc1cc(C(Cl)=C(Cl)Cl)c(S(N)(=O)=O)cc1S(N)(=O)=O | inactive | inactive | inactive | inactive | inactive | inactive | inactive | inactive | inactive | inactive | inactive | inactive | – | inactive | inactive | inactive | inactive | – | –
